Screening data deposited in PubChem by National Center for Advancing Translational Sciences (NCATS).
G9a inh = qHTS Assay for Inhibitors of Histone Lysine Methyltransferase G9a; Histone-lysine N-methyltransferase EHMT2 (Homo sapiens), Q96KQ7; G9a H3K9 monomethylation, AlphaScreen, 2 h; Potency, µM (doses to about 102 µM), hits mostly inhibitors; 350,000 tested, 8.8% active; further: nearly all actives have a fitted effect of over 75% in size
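Step 1: enzyme (final 20 nM) with compound, 15 min RT. Step 2: substrate peptide 500 nM and SAM 20 uM, 2 h RT. Step 3: anti-H3K9me1 antibody and AlphaScreen beads, 10 min, then plate read.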
12-LOX inh = Primary qHTS assay for inhibitors of human arachidonate 12S-lipoxygenase (ALOX12): Round 2. Polyunsaturated fatty acid lipoxygenase ALOX12 (Homo sapiens), P18054. purified 12hLO, xylenol orange hydroperoxide absorbance. Potency, µM (highest dose often 108 µM), usual class: inhibitors. 580,000 tested, 1.1% active
Target sequence (P18054 whole entry, looked up): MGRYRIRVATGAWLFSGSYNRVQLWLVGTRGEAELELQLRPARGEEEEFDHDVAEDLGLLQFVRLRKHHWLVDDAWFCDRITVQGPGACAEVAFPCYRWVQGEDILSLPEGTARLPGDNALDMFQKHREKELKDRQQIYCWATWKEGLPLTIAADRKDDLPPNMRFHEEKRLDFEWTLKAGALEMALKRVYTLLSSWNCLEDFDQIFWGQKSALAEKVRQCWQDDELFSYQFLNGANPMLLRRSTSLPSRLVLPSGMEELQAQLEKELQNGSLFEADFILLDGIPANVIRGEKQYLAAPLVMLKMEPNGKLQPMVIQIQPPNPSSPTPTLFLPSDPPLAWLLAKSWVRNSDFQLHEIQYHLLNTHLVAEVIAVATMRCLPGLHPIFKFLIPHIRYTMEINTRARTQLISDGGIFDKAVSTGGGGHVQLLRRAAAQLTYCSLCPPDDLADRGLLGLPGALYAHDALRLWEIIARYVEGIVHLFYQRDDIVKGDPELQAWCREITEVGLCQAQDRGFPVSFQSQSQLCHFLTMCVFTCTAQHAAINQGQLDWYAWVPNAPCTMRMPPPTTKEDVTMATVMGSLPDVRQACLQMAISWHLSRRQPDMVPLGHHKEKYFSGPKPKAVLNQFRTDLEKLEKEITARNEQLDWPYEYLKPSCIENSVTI
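Hydroperoxide product was detected by ferrous iron/xylenol orange as the 573 to 405 nm absorbance ratio. Arachidonic acid at 40 uM (final) was turned over for 30 min at room temperature by 150 nM human 12hLO, pH 7.0 Hepes buffer, after 15 min compound preincubation.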
BAZ2B inh = qHTS Assay for Inhibitors of BAZ2B; 360,000 tested, 4.4% active; Bromodomain adjacent to zinc finger domain protein 2B (Homo sapiens), Q9UIF8; Potency, µM (highest dose often 114 µM), actives largely listed as inhibitors; AlphaScreen BAZ2B-H3K14Ac peptide displacement; AID 504333, 2011; further: nearly all actives have a fitted effect of over 60% in size
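Complex of BAZ2B and biotin-H3K14Ac (50 nM apiece) forms over 30 min at RT, then faces library compounds up to 110 uM for another 30 min; AlphaScreen beads added, 20 min dark incubation, luminescence read.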
Sfp inh = qHTS Assay for Inhibitors of Bacillus subtilis Sfp phosphopantetheinyl transferase (PPTase). Potency, µM, hits mostly inhibitors. 310,000 tested, 3.5% active. Biochemical Sfp PPTase activity, qHTS;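 further: the enzyme is Sfp with the accession as filed and its product quenches rhodamine fluorescence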
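With Hepes-Na pH 7.6 buffer containing 10 mM MgCl2, Sfp (15 nM) modified BHQ-2-YbbR (12.5 uM) using rhodamine-CoA (5 uM). Two reads 30 minutes apart at 525/598 nm yielded each well's rate.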
JMJD2A Tudor = qHTS Assay for Inhibitors of JMJD2A-Tudor Domain. AID 504339, 2011. AlphaScreen JMJD2A-Tudor / H3K4me3 peptide binding. 390,000 tested, 4.4% active. Potency, µM (doses to about 114 µM), usual class: inhibitors; further: nearly all actives have a fitted effect of over 50% in size
HP1b binding inh = HTS for Inhibitors of HP1-beta Chromodomain Interactions with Methylated Histone Tails; Chromobox protein homolog 1 (Homo sapiens), P83916; AlphaScreen HP1-beta / biotin-H3K9me3 peptide binding; 390,000 tested, 0.56% active; Potency, µM (doses to about 114 µM), most hits filed as inhibitors; further: nearly all actives have a fitted effect of over 70% in size
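HP1-beta protein (50 nM final) preincubated 30 min at room temperature with biotinylated H3(1-18)K9me3 peptide (50 nM) in PBS pH 7.4, 0.01% Tween-20, then compound added for 30 min. AlphaScreen streptavidin donor/nickel chelate acceptor beads (10 ug/mL final), 30 min dark, luminescence read.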
Each line names hits and unclear results; the compound was inactive in the other large screens. Sampled rows, rich in hits. Any-hit rate of the full collection: about 8.7%. The call rests on the fitted dose curve; in most records, active means well fitted curve in the direction sought with a large enough effect; inconclusive means small, poorly fitted or top-dose-only effect, or another doubt; inactive means no such curve, though single readings can be large; an effect the other way counts as inactive or inconclusive.

Cc1ccc(-c2nc3ccc(NS(=O)(=O)c4ccccc4)cc3[nH]2)o1	G9a inh inconclusive, BAZ2B inh inconclusive, Sfp inh 35.5µM
CCN(c1ccccc1)S(=O)(=O)c1ccc(C(=O)N(CCCN(C)C)c2nc3cc4c(cc3s2)OCO4)cc1	G9a inh 39.8µM, 12-LOX inh inconclusive, Sfp inh inconclusive, JMJD2A Tudor 39.8µM, HP1b binding inh inconclusive
Cc1cc(C)nc(NNC(=O)CCNC(=O)c2ccccc2C)n1	none (no result: G9a inh, BAZ2B inh, Sfp inh, JMJD2A Tudor, HP1b binding inh)
O=C(Nc1nnc(-c2ccc(F)cc2)o1)c1ccco1	BAZ2B inh 50.1µM, JMJD2A Tudor 79.4µM
COc1ccccc1-n1c(=O)c2c3c(sc2n2c(=S)[nH]nc12)CCC3	G9a inh 3.2µM, 12-LOX inh inconclusive, JMJD2A Tudor 14µM
O=S1(=O)NCC2(CCCN(CCc3ccccc3)C2)Oc2ncccc21 (stereo not drawn)	none (no result: G9a inh, BAZ2B inh, Sfp inh, JMJD2A Tudor, HP1b binding inh)
CCN(Cc1nc2cc(Cl)ccc2c(=O)[nH]1)C(=O)CNC(=O)c1ccc(C(F)(F)F)cc1	none (no result: G9a inh, BAZ2B inh, Sfp inh, JMJD2A Tudor, HP1b binding inh)
CCCCN=C(NNc1ccc(Br)cc1)C(=O)OCC	G9a inh 11.2µM, 12-LOX inh inconclusive, BAZ2B inh inconclusive, JMJD2A Tudor inconclusive
Cc1oc(-c2ccccc2)nc1C(=O)N1CCN(C)CC1c1ccccc1 (stereo not drawn)	none (no result: G9a inh, BAZ2B inh, Sfp inh, JMJD2A Tudor, HP1b binding inh)
Cc1cc(S(=O)(=O)N2CCCC2)ccc1OCC(=O)Nc1ccccc1Oc1ccccc1	none (no result: G9a inh, BAZ2B inh, Sfp inh, JMJD2A Tudor, HP1b binding inh)
COc1cc(CCC(=O)Oc2ccc(C(C)=O)cc2)cc(OC)c1OC	G9a inh 71µM
CCC(=O)Nc1nnc(-c2ccccn2)o1	G9a inh 4.47µM, BAZ2B inh 28.2µM, Sfp inh 50.1µM, JMJD2A Tudor 5.62µM
Cc1ccccc1Cc1sc(N)nc1C	12-LOX inh 14µM (no result: G9a inh, BAZ2B inh, Sfp inh, JMJD2A Tudor, HP1b binding inh)
CSc1nc2c(c(=O)n(C)c(=O)n2C)n1Cc1cccc(C)c1	none (no result: G9a inh, BAZ2B inh, Sfp inh, JMJD2A Tudor, HP1b binding inh)
CC(OC(=O)c1ccc2c(c1)C(=O)N(Cc1ccncc1)C2=O)C(=O)Nc1cccc(Cl)c1Cl (stereo not drawn)	G9a inh 89µM
Cc1ccccc1CNc1ncnc2ccccc12	none (no result: G9a inh, BAZ2B inh, Sfp inh, JMJD2A Tudor, HP1b binding inh)
CC1CCN(C(=O)CSc2nc3cc(Cl)ccc3c(=O)n2Cc2ccccc2)CC1	none (no result: G9a inh, BAZ2B inh, Sfp inh, JMJD2A Tudor, HP1b binding inh)
Cc1ccc(/C=N/n2c(COc3ccccc3)n[nH]c2=S)s1	12-LOX inh inconclusive, BAZ2B inh inconclusive, JMJD2A Tudor 56µM
COc1cc2ccccc2cc1C(=O)O	none
COc1cc(C2Oc3ccccc3C=C2[N+](=O)[O-])cc(OC)c1OC (stereo not drawn)	12-LOX inh inconclusive, BAZ2B inh 35µM, Sfp inh inconclusive, JMJD2A Tudor 56µM (no result: G9a inh)
COc1cccc(/C=C2\SC(=S)N(NS(=O)(=O)c3ccccc3)C2=O)c1OC	G9a inh 39.8µM, 12-LOX inh inconclusive, JMJD2A Tudor inconclusive
NC1=C(c2ccc(F)cc2)C(=O)CS1	BAZ2B inh inconclusive, Sfp inh 79.4µM
Nc1nnc(-c2ccc(F)cc2)s1	none
Nc1c(O)cccc1C(=O)O	12-LOX inh inconclusive, JMJD2A Tudor 56µM (no result: G9a inh, BAZ2B inh, Sfp inh)
O=C1/C(=C/c2cccc(F)c2)SC(=S)N1NS(=O)(=O)c1ccccc1	12-LOX inh inconclusive, BAZ2B inh inconclusive
O=C(NC[C@H]1COCc2nc3cccnc3n21)Nc1ccccc1	none (no result: G9a inh, BAZ2B inh, Sfp inh, JMJD2A Tudor, HP1b binding inh)
N#C/C(=C\c1ccccc1)C(=O)Nc1nncs1	G9a inh 50µM, 12-LOX inh inconclusive
COC(=O)CCS(=O)(=O)c1nc(-c2ccccc2)cc(C(F)(F)F)n1	none (no result: 12-LOX inh)
CC(Oc1ccccc1)C(=O)N1CCOCCNC(=O)CC1 (stereo not drawn)	none (no result: G9a inh, BAZ2B inh, Sfp inh, JMJD2A Tudor, HP1b binding inh)
Cc1cc(C)c(C#N)c(Sc2ccccc2N)n1	G9a inh 7.94µM
NC(=S)Nc1cccc2cn[nH]c12	12-LOX inh inconclusive, Sfp inh 56µM
Cc1ccccc1CN1CCC2(CC1)OC(=O)N(Cc1ccc(O)cc1)C2(C)c1ccccc1 (stereo not drawn)	none (no result: G9a inh, BAZ2B inh, Sfp inh, JMJD2A Tudor, HP1b binding inh)
CC(=O)Nc1ccccc1OCc1cc(C)cc(C)c1	none (no result: G9a inh, BAZ2B inh, Sfp inh, JMJD2A Tudor, HP1b binding inh)
